Screen size: about 5,500 compounds; about 2,000 (36%) were called active. About 18% were inconclusive and are not listed. No stated cut-off is given here; in the data, active means normalized growth mostly below about 0.91 (no sharp cut-off); inconclusive means no clear call, values can overlap the other calls; inactive means mostly above about 0.92. This is one part of the list.
Assay: chemical genetic growth profiling, strain panel (AID 1159580);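 further: tested at 20 µM; growth read once vehicle control cultures reached saturation at 30 °C; 1 = growth at the plate median or of vehicle wells; lower values mean less growth of the strain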
Conditions: growth OD

Measured: normalized growth

Cc1ccc(S(=O)(=O)NC(=O)NN2CC3CCCC3C2)cc1 (stereo not drawn)
inactive: S. cerevisiae deletion strains, locus YJR043C, strain POL32, active compounds read low 0.991 | S. cerevisiae deletion strains, locus YJR066W, strain TOR1, active compounds read low 0.904 | S. cerevisiae deletion strains, locus YKL009W, strain mrt4, active compounds read low 1.02 | S. cerevisiae deletion strains, locus YKL068W, active compounds read low 1.01 | S. cerevisiae deletion strains, locus YKL085W, strain MDH1 (second series), active compounds read low 1.04 | S. cerevisiae deletion strains, locus YKL085W, strain MDH1, active compounds read low 1.04 | S. cerevisiae deletion strains, locus YKL160W, strain elf1, active compounds read low 0.98 | S. cerevisiae deletion strains, locus YKL190W, strain CNB1, active compounds read low 1.01 | S. cerevisiae deletion strains, locus YKR001C, strain vps1, active compounds read low 1.01 | S. cerevisiae deletion strains, locus YKR026C, strain gcn3, active compounds read low 0.978 | S. cerevisiae deletion strains, locus YKR091W, strain srl3, active compounds read low 0.974 | S. cerevisiae deletion strains, locus YLL001W, strain dnm1, active compounds read low 0.953 | S. cerevisiae deletion strains, locus YLL026W, active compounds read low 0.974 | S. cerevisiae deletion strains, locus YLL041C, strain sdh2, active compounds read low 0.982 | S. cerevisiae deletion strains, locus YLR027C, strain aat2, active compounds read low 0.976 | S. cerevisiae deletion strains, locus YLR039C, strain RIC1, active compounds read low 0.943 | S. cerevisiae deletion strains, locus YLR058C, strain SHM2, active compounds read low 1.01 | S. cerevisiae deletion strains, locus YLR102C, strain apc9, active compounds read low 1.01 | S. cerevisiae deletion strains, locus YLR113W, strain HOG1, active compounds read low 0.974 | S. cerevisiae deletion strains, locus YLR221C, strain rsa3, active compounds read low 0.976 | S. cerevisiae deletion strains, locus YLR258W, strain gsy2, active compounds read low 0.99 | S. cerevisiae deletion strains, locus YLR262C, strain YPT6 (second series), active compounds read low 0.927 | S. cerevisiae deletion strains, locus YLR262C, strain YPT6, active compounds read low 0.967 | S. cerevisiae deletion strains, locus YLR268W, strain sec22, active compounds read low 0.999 | S. cerevisiae deletion strains, locus YLR320W, strain mms22, active compounds read low 0.983 | S. cerevisiae deletion strains, locus YLR330W, strain CHS5, active compounds read low 1 | S. cerevisiae deletion strains, locus YLR342W, strain FKS1 (second series), active compounds read low 0.992 | S. cerevisiae deletion strains, locus YLR342W, strain FKS1, active compounds read low 0.996 | S. cerevisiae deletion strains, locus YLR357W, strain rsc2, active compounds read low 0.989 | S. cerevisiae deletion strains, locus YLR370C, strain arc18, active compounds read low 0.953 | S. cerevisiae deletion strains, locus YLR371W, strain rom2, active compounds read low 1.01 | S. cerevisiae deletion strains, locus YLR384C, strain iki3, active compounds read low 0.993 | S. cerevisiae deletion strains, locus YLR418C, strain cdc73, active compounds read low 1.02 | S. cerevisiae deletion strains, locus YML016C, strain PPZ1, active compounds read low 0.996 | S. cerevisiae deletion strains, locus YML032C, strain rad52, active compounds read low 1.01 | S. cerevisiae deletion strains, locus YML120C, strain ndi1, active compounds read low 1.01 | S. cerevisiae deletion strains, locus YML124C, strain tub3, active compounds read low 1.01 | S. cerevisiae deletion strains, locus YMR058W, strain fet3, active compounds read low 0.958 | S. cerevisiae deletion strains, locus YMR078C, strain ctf18, active compounds read low 1.02 | S. cerevisiae deletion strains, locus YMR125W, strain sto1, active compounds read low 0.966 | S. cerevisiae deletion strains, locus YMR129W, active compounds read low 0.97 | S. cerevisiae deletion strains, locus YMR205C, strain PFK2, active compounds read low 0.991 | S. cerevisiae deletion strains, locus YMR223W, strain ubp8, active compounds read low 1.03 | S. cerevisiae deletion strains, locus YMR231W, strain pep5, active compounds read low 0.989 | S. cerevisiae deletion strains, locus YMR263W, strain SAP30, active compounds read low 1.02 | S. cerevisiae deletion strains, locus YMR307W, strain GAS1, active compounds read low 1.04 | S. cerevisiae deletion strains, locus YNL067W, strain RPL9B, active compounds read low 1.03 | S. cerevisiae deletion strains, locus YNL071W, strain lat1, active compounds read low 0.974 | S. cerevisiae deletion strains, locus YNL153C, strain GIM3, active compounds read low 1 | S. cerevisiae deletion strains, locus YNL183C, strain NPR1, active compounds read low 0.92 | S. cerevisiae deletion strains, locus YNL209W, strain ssb2, active compounds read low 0.977 | S. cerevisiae deletion strains, locus YNL233W, strain BNI4, active compounds read low 1.01 | S. cerevisiae deletion strains, locus YNL248C, strain rpa49, active compounds read low 0.982 | S. cerevisiae deletion strains, locus YNL250W, strain rad50, active compounds read low 1.03 | S. cerevisiae deletion strains, locus YNL271C, strain bni1, active compounds read low 1.01 | S. cerevisiae deletion strains, locus YNL298W, strain CLA4, active compounds read low 1.04 | S. cerevisiae deletion strains, locus YNL307C, strain MCK1, active compounds read low 1.02 | S. cerevisiae deletion strains, locus YNL322C, strain KRE1 (second series), active compounds read low 0.978 | S. cerevisiae deletion strains, locus YNR049C, strain mso1, active compounds read low 0.961 | S. cerevisiae deletion strains, locus YNR052C, strain pop2, active compounds read low 1.01 | S. cerevisiae deletion strains, locus YOL012C, strain htz1 0.86 | S. cerevisiae deletion strains, locus YOL147C, strain pex11, active compounds read low 1.02 | S. cerevisiae deletion strains, locus YOR001W, strain rrp6, active compounds read low 0.99 | S. cerevisiae deletion strains, locus YOR061W, strain CKA2, active compounds read low 0.996 | S. cerevisiae deletion strains, locus YOR069W, strain VPS5, active compounds read low 1.01 | S. cerevisiae deletion strains, locus YOR070C, strain gyp1, active compounds read low 0.985 | S. cerevisiae deletion strains, locus YOR080W, strain dia2, active compounds read low 0.97 | S. cerevisiae deletion strains, locus YOR083W, strain WHI5, active compounds read low 0.982 | S. cerevisiae deletion strains, locus YOR106W, strain vam3, active compounds read low 0.968 | S. cerevisiae deletion strains, locus YOR136W, strain idh2, active compounds read low 1.01 | S. cerevisiae deletion strains, locus YOR144C, strain elg1, active compounds read low 1.01 | S. cerevisiae deletion strains, locus YOR184W, strain ser1, active compounds read low 1 | S. cerevisiae deletion strains, locus YOR231W, strain MKK1, active compounds read low 0.971 | S. cerevisiae deletion strains, locus YOR265W, strain rbl2, active compounds read low 0.967 | S. cerevisiae deletion strains, locus YOR270C, strain vph1, active compounds read low 1.03 | S. cerevisiae deletion strains, locus YOR290C, strain snf2, active compounds read low 0.939 | S. cerevisiae deletion strains, locus YOR316C, strain cot1, active compounds read low 1.01 | S. cerevisiae deletion strains, locus YPL051W, strain arl3, active compounds read low 0.959 | S. cerevisiae deletion strains, locus YPL078C, strain atp4, active compounds read low 0.978 | S. cerevisiae deletion strains, locus YPL106C, strain sse1, active compounds read low 1 | S. cerevisiae deletion strains, locus YPL240C, strain hsp82, active compounds read low 0.985 | S. cerevisiae deletion strains, locus YPL256C, strain CLN2, active compounds read low 0.965 | S. cerevisiae deletion strains, locus YPR119W, strain clb2, active compounds read low 1.01 | S. cerevisiae deletion strains, locus YPR141C, strain kar3, active compounds read low 1.03 | S. cerevisiae deletion strains, locus YPR163C, strain tif3, active compounds read low 1.02 | S. cerevisiae deletion strains, locus YPR167C, strain met16, active compounds read low 1.02 | S. cerevisiae deletion strains, strain wtn01, active compounds read low 1 | S. cerevisiae strains, strain wild type, active compounds read low 0.997

From PubChem BioAssay AID1159580 (chemical genetic matrix, 2015)
